Test results published in PubChem BioAssay.
Calls of active or inactive are those of the source.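 The calls were made as follows: active = compounds killing one labelled cell type while sparing the other, by normalised counts and ratio limits, not self-fluorescent; inactive = the rest.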

assay: EMT-state selective cytotoxicity in co-culture – imaging, PC-3E GFP, TEM4-18 mCherry, primary screen (AID 1345086); conditions: PC-3E GFP / TEM4-18 mCherry co-culture, imaging cell counts; at 1 µM; actives lie on both sides;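 also: normalised mesenchymal count divided by normalised epithelial count so high means epithelial killing; cells exposed to compound for 72 h before imaging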

| Structure (SMILES) | red/green cell ratio (normalised) |
| --- | --- |
| O=C1CC[C@@]2(O)[C@H]3Cc4ccc(O)c5c4C2(CCN3CC2CC2)[C@H]1O5 | 1.24 (inactive) |
| C=C[C@H]1CN2CC[C@H]1C[C@@H]2[C@@H](OC(=O)OCC)c1ccnc2ccc(OC)cc12 | 1.15 (inactive) |
| CC1(C)C(=O)C=C[C@@]2(C)C1=C(O)C(=O)[C@]1(C)C2CC[C@@]2(C)[C@H](c3ccoc3)C[C@H]3O[C@]321 (stereo partly drawn) | 1.22 (inactive) |
| COc1cccc([C@]2(O)CCCC[C@H]2CN(C)C)c1 | 1.34 (inactive) |
| CC(=O)O[C@H]1C[C@@H](OC(C)=O)C(C)(C)C2C[C@@H](OC(C)=O)[C@]3(C)C(CC[C@@]4(C)[C@H](c5ccoc5)C(=O)[C@H]5O[C@]543)[C@]21C (stereo partly drawn) | 1.03 (inactive) |
| NC1C[C@H]1c1ccccc1 (stereo partly drawn) | 1.23 (inactive) |
| CC1(C)C(=O)C=C[C@@]2(C)C1C[C@@H](O)[C@]1(C)C2CC[C@@]2(C)[C@H](c3ccoc3)OC(=O)[C@H]3O[C@]321 (stereo partly drawn) | 1.08 (inactive) |
| COC[C@]12CN(C=O)C3[C@@H]4[C@H](OC)C1[C@]3(C1CC3(O)C(OC)C(O)C4(OC(C)=O)C1C3OC(=O)c1ccccc1)[C@@H](OC)C[C@H]2O (stereo partly drawn) | 1 (inactive) |
| CNC(C)[C@H](O)c1ccccc1 (stereo partly drawn) | 1.42 (inactive) |
| C[C@@H]1O[C@@H](O[C@H]2C[C@@H](O)[C@]3(CO)C4C(CC[C@]3(O)C2)[C@@]2(O)CC[C@H](C3=CC(=O)OC3)[C@@]2(C)C[C@H]4O)[C@H](O)[C@H](O)[C@H]1O (stereo partly drawn) | 0.13 (inactive) |
| CC(C)C[C@@H](CN)CC(=O)O | 1.06 (inactive) |
| CC1[C@H](C)OC(=O)CC(O)CC(O)CC(O)CCC(O)C(O)C[C@]2(O)CC(O)C(C(=O)O)C(CC(OC3O[C@H](C)[C@@H](O)[C@H](N)[C@@H]3O)/C=C/C=C/C=C/C=C/CC/C=C/C=C/[C@H](C)[C@H]1O)O2 (stereo partly drawn) | 1.28 (inactive) |
| C[N+](C)(C)CC(=O)[O-] | 1.27 (inactive) |
| COc1cc2c(cc1OC)[C@@H]1C(=O)c3ccc4c(c3O[C@@H]1CO2)CC(C(C)C)O4 (stereo partly drawn) | 1.13 (inactive) |
| C#CC1(O)CCC2C3CCC4=CC(=O)CCC4(C)C3CCC21C (stereo not drawn) | 0.77 (inactive) |
| CCC(=O)O[C@H]1CCC2C3CCC4=CC(=O)CC[C@]4(C)C3CC[C@@]21C (stereo partly drawn) | 1.2 (inactive) |
| C[C@@H]1CC[C@@]2(OC1)OC1C(O)C3C4CC[C@H]5C[C@H](O[C@@H]6O[C@H](CO)[C@H](O[C@@H]7O[C@H](CO)[C@@H](O)[C@H](O[C@@H]8OC[C@@H](O)[C@H](O)[C@H]8O)[C@H]7O[C@@H]7O[C@H](CO)[C@H](O)[C@H](O[C@@H]8O[C@H](CO)[C@@H](O)[C@H](O)[C@H]8O)[C@H]7O)[C@H](O)[C@H]6O)[C@H](O)C[C@]5(C)C4CC[C@]3(C)C1[C@@H]2C (stereo partly drawn) | 0.84 (inactive) |
| CCN1C[C@@]2(COC)C3[C@@H](OC)[C@H]4[C@@H]1[C@]3(C(OC)C[C@H]2O)C1C[C@@]2(O)[C@H](OC(=O)c3ccccc3)C1[C@]4(OC(C)=O)[C@@H](O)[C@@H]2OC (stereo partly drawn) | 1.07 (inactive) |
| CC(=O)O[C@@H]1CC2C(C)(C)C(=O)C=C[C@]2(C)C2CC[C@]3(C)C(=CC(=O)O[C@H]3c3ccoc3)[C@@]21C (stereo partly drawn) | 1.01 (inactive) |
| C[C@@H]1CC(Cl)CC[C@H]1C(=O)OC(C)(C)C (stereo partly drawn) | 1.02 (inactive) |
| O=C1C=CC(=O)c2ccccc21 | 0.81 (inactive) |
| C=CCN1CC[C@]23c4c5ccc(O)c4OC2C(=O)CC[C@@]3(O)[C@H]1C5 (stereo partly drawn) | 1.09 (inactive) |
| CC1=CC(=O)c2c(O)cccc2C1=O | 0.13 (inactive) |
| CC1OC(=O)[C@@H](C(C)C)NC(=O)C(C(C)C)OC(=O)[C@H](C(C)C)NC(=O)C(C)OC(=O)[C@@H](C(C)C)NC(=O)C(C(C)C)OC(=O)[C@H](C(C)C)NC(=O)C(C)OC(=O)[C@@H](C(C)C)NC(=O)C(C(C)C)OC(=O)[C@H](C(C)C)NC1=O (stereo partly drawn) | 0.92 (inactive) |
| C=C1CC2C(CC[C@]3(C)C(=O)CCC23)[C@@]2(C)C=CC(=O)C=C12 (stereo partly drawn) | 1.16 (inactive) |
| C=C(C)C1Cc2c(ccc3c(=O)c4c(oc23)COc2cc(OC)c(OC)cc2-4)O1 (stereo not drawn) | 0.91 (inactive) |
| O=C(NC(=O)c1c(F)cccc1F)Nc1ccc(Cl)cc1 | 1 (inactive) |
| CC(=O)O[C@H]1C(=O)[C@@]2(C)C([C@H](OC(=O)c3ccccc3)[C@]3(O)C[C@H](O)C(C)=C1C3(C)C)[C@]1(OC(C)=O)CO[C@@H]1C[C@@H]2O (stereo partly drawn) | 0.91 (inactive) |
